DAX1 inh-1: inhibits human nuclear receptor DAX1; HEK293 Gal4-DAX1 luciferase reporter, luminescence; AID 504766; inhibition, % at 6.75 µM; 340,000 tested, 0.99% active;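 active means inhibition above the mean over all tested compounds plus 3 SD, cut at about 4.2% in these data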;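 further: 0% = DAX1-transfected cells with DMSO and 100% = empty-vector control cells with DMSO; inhibition shows as a rise in luminescence from relieved DAX1 repression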
Target sequence (P51843 207-470 limits assumed): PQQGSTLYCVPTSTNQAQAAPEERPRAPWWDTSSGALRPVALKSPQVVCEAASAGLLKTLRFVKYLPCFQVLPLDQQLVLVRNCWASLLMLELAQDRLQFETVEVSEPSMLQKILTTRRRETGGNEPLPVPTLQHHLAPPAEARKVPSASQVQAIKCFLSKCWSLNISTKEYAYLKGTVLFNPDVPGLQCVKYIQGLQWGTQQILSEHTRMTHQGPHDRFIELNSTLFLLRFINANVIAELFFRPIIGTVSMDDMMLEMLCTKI
ssDAF-12 act: activates DAF-12 receptor from parasite S. stercoralis; HEK293 ssDAF-12/GRIP1 lit1-tk-luc reporter, luminescence; % of 3 µM dafachronic acid response; activation, % at 6.8 µM; 370,000 tested, 1% active; AID 652126;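 active means activation above the mean over all tested compounds plus 3 SD, cut at about 0.9% in these data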;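 further: 0% = DMSO-only wells and 100% = 3 µM delta7-dafachronic acid wells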
hgDAF-12 ag: agonists of H. glycines DAF-12 nuclear receptor; HEK293 GAL4-hgDAF12 UAS-luciferase reporter, agonist luminescence; normalized to butyrate control; activation, % at 6.8 µM; 370,000 tested, 1.8% active;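 active means activation above a cutoff set at the mean of all screened compounds plus 3 SD, cut at about 10% in these data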;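 further: 0% = DMSO wells and 100% = sodium butyrate wells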
DAX1 inh-2: inhibitors of DAX1 repression of SF-1 activated StAR promoter | HEK293T StAR-luciferase reporter, SF-1/DAX-1 repression relief | inhibition, % at 6.8 µM | 370,000 tested, 1.1% active;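 active means inhibition above the mean over all tested compounds plus 3 SD, cut at about 3.6% in these data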;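 further: 0% = DAX-1 cells with DMSO and 100% = cells lacking DAX-1 with DMSO; higher inhibition means more luminescence from relief of DAX-1 repression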
hcDAF-12 act: activators of H. contortus DAF-12 nuclear receptor. HEK293 hcDAF-12 lit1-tk-luc reporter, luminescence; 0% DMSO, 100% Δ7-dafachronic acid. 370,000 tested, 1.4% active. activation, % at 6.8 µM;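 active means activation above the mean of all tested compounds plus 3 SD, cut at about 5.5% in these data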;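 further: 100% = response to 3 µM Δ7-dafachronic acid high control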
Numbers without * were called inactive; . = no result given; ! = not active in a repeat. An excerpt weighted towards active compounds, which were near 4.1% of everything screened.

SMILES	DAX1 inh-1	ssDAF-12 act	hgDAF-12 ag	DAX1 inh-2	hcDAF-12 act
COCCn1c(SCc2cccc(F)c2)nc2cc(C(=O)OC)ccc2c1=O	2	0	-1	-1	1
O=C(NC(=S)Nc1ccc(Br)cn1)c1cncc(Br)c1	0	-1	0	0	-1
CC1=C(C(=O)OCC2CCCO2)C(c2coc3ccc(Cl)cc3c2=O)C2=C(CCCC2=O)N1 (configuration not stated)	8.9*	0	-1	-1	3
COc1ccc(CC(=O)NC2CCSc3ccccc32)c(OC)c1 (configuration not stated)	7.7*	-1	-1	0	-4
CCN(CC(=O)NCc1ccc(Cl)cc1)C(=O)CCC(=O)c1ccc(C)cc1	0	-1	0	-2	0
Cc1ccn2c(C(=O)N/N=C\c3cccs3)c(C)nc2c1	1	-1	1	0	0
COC(=O)[C@]12C[C@H](CC(=O)NCCCCc3ccccc3)C(=O)N(CCC3=CCCCC3)C1=C[C@H](COCc1ccccc1)O[C@@H]2C	.	-1	1	1	1
CC(c1nc2ccccc2[nH]1)N(C(=O)C1=NNC(=O)CC1)c1ccccc1 (configuration not stated)	.	1.4*	1	2	4
Cc1ccccc1CSCCNC(=O)COc1ccc(Cl)cc1	6.6*	-1	2	-1	-1
O=C(CNC(=S)N(Cc1ccccc1)Cc1cccs1)NCc1ccc(F)cc1	-1	-2	-4	-1	6.4*
CC(C)(C)NC(=O)NC(=O)COc1ccccc1C#N	5.1*	0	9	3	2
NC(=O)CSc1nnc(-c2ccc(O)cc2)n1Cc1ccco1	9.2*	-1	0	0	0
C(=N/Nc1nccs1)/c1cccnc1	-1	-1	3	-1	1
CCn1c(SCC(=O)Nc2ccc(NC(C)=O)cc2)nc2c([nH]c3ccccc32)c1=O	1	1.1*	1	0	5.6*
COc1ccccc1/C=C/C(=O)NC(=S)N1CCN(C)CC1	3	-2	0	3.9*	0
C/C(=N\NC(=O)c1ccncc1)c1cccc(NC(=O)c2ccc(C(C)(C)C)cc2)c1	0	-1	7	-1	-2
Cn1c(=O)[nH]c(=O)c2c1nc(NCc1ccco1)n2CCCc1ccccc1	4.5*	-1	1	0	0
O=C(Nc1ccc(F)c(C(F)(F)F)c1)Nc1nnc(-c2ccncc2)s1	.	-1	4	.	-2
O=C(COc1ccccc1F)N/N=C1\CCCc2ccccc21	1	0	10	2	5.8*
O=C(NC(=S)Nc1ccc(CN2CCOCC2)cc1)c1cc2ccccc2o1	0	-2	0	0	0
COc1cccc(CN2CCC2(C)C(=O)Nc2cccc3cccnc23)c1OC (configuration not stated)	.	-1	-1	-2	-4
CC1(C)NC(=O)N(CC(=O)N2CCN(c3cccc(Cl)c3)CC2)C1=O	-1	.	.	.	.
Cc1cc(C)c2c(n1)sc1c(=O)n(Cc3ccc(F)cc3)cnc12	4.5*	0	-1	0	0
CCOC(=O)c1cn(Cc2ccc(C)cc2)c2cc(F)ccc2c1=O	-2	-1	0	0	0
O=C(Nc1ccc(Br)cc1)OC1CC2CC1[C@H]1CCCCN1C2 (some centres not stated)	.	0	-2	0	0
SMILES	DAX1 inh-1	ssDAF-12 act	hgDAF-12 ag	DAX1 inh-2	hcDAF-12 act
COc1ccccc1NC(=O)C/C(C)=N/NC(=O)COc1c(Br)cc(Br)cc1OC	3	-2	1	4.2*	-1
COc1ccc(CCNC2CC(=O)N(CCc3ccccc3)C2=O)cc1 (configuration not stated)	4.5*	-2	-2	0	-1
COc1ccc(-n2nnc3c(SCC(=O)N4CCCc5ccccc54)ncnc32)cc1	6.3*	-1	-4	1	-2
Cc1ccc(-n2nnnc2SCC#N)cc1	1	-1	1	0	1
Cc1ccc(OCC(=O)Nc2ccc(C)c(F)c2)c([N+](=O)[O-])n1	2	0	7	3.7*	1
O=C(Nc1nc(-c2ccc3c(c2)OCO3)cs1)C1COc2ccccc2O1 (configuration not stated)	1	-1	-1	0	2
COc1ccc(-c2cc3nc(C)n(N)c(=O)c3s2)cc1	-9	-3	-9	-1	-4
O=C(NCCCN1CCOCC1)c1cc(-c2ccc(O)cc2)on1	2	0	8	1	2
CN(C)CCC(=O)c1ccc2c(c1)OCO2	4	-1	-1	0	-1
O=C(Cc1ccc([N+](=O)[O-])cc1)Nc1nccs1	7.2*	0	0	0	-1
COc1ccc(C(=O)CC(=O)C(=O)Nc2cc(C)ccc2C)cc1	0	0	3	0	2
CN1C2=N[C@@H](c3ccc4c(c3)OCO4)CC(=O)N2/C(=C\c2ccccc2)[C@H]1c1ccccc1	.	-1	5	.	-4
Cc1c(Cl)cccc1N=c1c([N+](=O)[O-])nn(-c2ccccc2)n1O	0	0	2	0	5.6*
Cc1ccc2sc(-c3ccc(NC(=O)c4cc(-n5cnnc5)ccc4Cl)cc3)nc2c1	1	-1	11*	2	1
CCc1cccc(C)c1NC(=O)CSc1n[nH]c(N)n1	0	-1	2	4.2*	1
Cc1cccc(C)c1N1C(=O)c2ccccc2NC(=O)C1C(=O)NCCc1ccccc1 (configuration not stated)	.	0	0	-1	0
Nc1c(Cl)cc(N=Nc2ccccc2)cc1Cl	1	1.0*	7	3	5
Cn1c(=O)[nH]c2ncn(C)c2c1=O	0	-1	11*	1	0
COc1ccc(C(=O)NCc2nnc(SC)n2Cc2ccccc2)cc1	0	-2	2	0	1
O=C(CSc1nc2[nH]ncc2c(=O)[nH]1)Nc1nccs1	.	7.5*	-1	0	2
CCC(C)n1c(OC)nc2c1c(=O)n(C)c(=O)n2C (configuration not stated)	0	-2	1	-1	-1
Cc1ccnc2nc(C(=O)OCCOc3ccc(Cl)cc3)nn12	0	-1	4	0	0
c1ccc(C2NCCc3ccccc32)cc1 (configuration not stated)	2	-1	1	0	-1
O=c1cc(C=NNc2ccccc2)[nH]c(=O)[nH]1	4.9*	0	-2	0	0
On1c(-c2ccc(Cl)cc2)nc2ccccc21	.	0	11*	2	3
O=C(CSc1nnc2c(n1)[nH]c1ccccc12)Nc1ccc2c(c1)OCO2	0	-2	-2	-1	-2
